Data as given in PubChem BioAssay AID651598 (Sanford-Burnham Center for Chemical Genomics, 2012).
Values joined by “and” are separate entries in the source; they are usually repeats but may differ in a detail not shown here. Equal values may be shown once.

Molecular target: Apelin receptor (Homo sapiens) (UniProt P35414)
Assay: APJ beta-arrestin recruitment blockade alongside CXCR6 – cell-based, DiscoveRx, panel, CHO-K1, counter-screen for CXCR6 antagonist project, SAR follow-up (AID 651598)
Details: CHO-K1 PathHunter beta-arrestin luminescence, antagonist mode; run 1, at 80 µM (top of the series)

Sequence of Apelin receptor (Homo sapiens) (P35414 whole entry, looked up): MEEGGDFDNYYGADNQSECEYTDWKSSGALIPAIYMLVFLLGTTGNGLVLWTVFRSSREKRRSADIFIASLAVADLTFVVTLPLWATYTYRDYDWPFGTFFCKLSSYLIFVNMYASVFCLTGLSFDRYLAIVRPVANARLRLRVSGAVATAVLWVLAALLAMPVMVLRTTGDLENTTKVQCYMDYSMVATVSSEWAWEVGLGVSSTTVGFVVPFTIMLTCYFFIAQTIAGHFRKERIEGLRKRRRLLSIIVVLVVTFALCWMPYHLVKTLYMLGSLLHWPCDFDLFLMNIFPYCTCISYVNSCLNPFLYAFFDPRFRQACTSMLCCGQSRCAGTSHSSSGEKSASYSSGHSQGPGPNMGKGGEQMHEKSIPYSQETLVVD

| SMILES | inhibition |
| --- | --- |
| COc1cc(C(=O)NC2CC3CCC(C2)N3CC(=O)Nc2ccccc2)cc(OC)c1OC (stereo not drawn) | 15.6% and 6.78% |
| COc1cc(C(=O)NC2CC3CCCC(C2)N3CC(=O)Nc2ccccc2)cc(OC)c1OC (stereo not drawn) | -17.1% and -7.52% and 20.1% |
| COc1cc(C(=O)NC2CCN(CC(=O)Nc3ccccc3)CC2)cc(OC)c1OC | -17.6% |
